Activity calls are given as the source filed them. Unless noted, how the calls were made is not given here. Square brackets hold non-standard residues; d marks the D form. Peptide text beside a SMILES is read from it. Nle = CCCC[C@H](N)C(=O)O
Key:
[1] = viability loss with induced miR-34 in A549 – imaging, A549 dox-inducible miR-34, nuclei and caspase counts, primary screen (AID 1347080;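 active means compounds whose cell count with miR-34 switched on is under 0.7 times the count with it off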); settings: A549 miR-34 inducible, Hoechst nuclei count, 48 h
[2] = chitosan synthesis blockers in C. neoformans – flow cytometry, Cibacron Brilliant Red staining (AID 1347148); settings: Cryptococcus neoformans chitosan, stronger effect = lower value; at 10 µM unless noted;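 further: compound exposure lasted three days at 37 degrees C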
[3] = MELAS cybrid and Rieske KO viability enhancers – cell-based, MELAS cybrids, Rieske KO mouse fibroblasts, CellTiter-Glo, primary screen (AID 1508586;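 active means mean z-score across replicates of 1.96 or higher in either the MELAS or the Rieske mutant cell line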;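 further: z relative to plate mean and SD of compound and empty wells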); settings: low glucose
[4] = compounds altering viability of human ES cells (AID 493140); settings: human embryonic stem cell survival screen; stronger effect = higher value;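 further: cells exposed to compounds for four days before counting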
[5] = compounds altering circadian rhythm period length – cell-based, LOPAC library, luminescence reporter (AID 2774); settings: circadian reporter cells, at 7 µM, actives lie on both sides;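 further: values are relative to mean of DMSO wells on each plate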
[6] = tested on: Hepatitis C virus NS3 helicase; test: blockers of NS3h binding to ssDNA – biochemical, fluorescence polarization, LOPAC1280 library, primary screen (AID 687035; in the data active means inhibition above about 37%); settings: Purified HCV NS3 helicase, Cy5-dT15 ssDNA binding fluorescence polarization; stronger effect = higher value; concentration not given here
[7] = compounds altering Cy5-DNA-NS3h complex signal – biochemical, LOPAC1280, artefact control for HCV NS3 helicase inhibitor project (AID 687037); settings: Cy5-DNA-NS3h complex fluorescence interference counterscreen
[8] = blockers of cellular phospholipid synthesis – cell-based, LOPAC library, screen 4, primary screen (AID 1347384); settings: animal cells, phospholipid biosynthesis inhibition screen; at 10 µM
[9] = galactose survival enhancers in mitochondrial complex I cybrids – cell-based, galactose medium, ATP luminescence, primary screen (AID 1645843;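 active means z-score of at least 1.8 in each of two replicates, scored against plate mean and spread of sample wells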;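 further: positive z means more ATP and so rescue of galactose-driven cybrid death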); settings: complex I mutant cybrid cells, 72 h, stronger effect = higher value
[10] = stronger effect = lower value, cell number ratio, induced over uninduced
[11] = measured here: relative caspase fold change +Dox/-Dox
[12] = measured here: total cells with miR-34 induction, stronger effect = lower value
[13] = measured here: total cells without miR-34 induction

CCOC(=O)C1OC1C(=O)NC(CC(C)C)C(=O)NCCC(C)C (stereo unspecified)
fold change [1, 10]: 0.903 (inactive) | fold change [1, 11]: 0.67 | cell count [1, 12]: 8060 | cell count [1, 13]: 8930 | fold fluorescence [2]: 5.77 [at 146 µM] (inactive) | z-score ([3]; MELAS cybrid survival, CellTiter-Glo 48 h, stronger effect = higher value): -0.522 (inactive) | z-score ([3]; Rieske KO mouse fibroblast survival, CellTiter-Glo 72 h): -1.31

CCCCC/C=C\C\C=C/C=C/C=C/[C@@H](SCC(NC(C)=O)C(=O)O)[C@@H](O)CCCC(=O)O (stereo partly specified)
survival [4]: 136 (inactive) | fold change [1, 10]: 0.952 (inactive) | fold change [1, 11]: 1.06 | cell count [1, 12]: 5780 | cell count [1, 13]: 6080 | fold fluorescence [2]: 4.05 [at 1 µM] (inactive)

CCCCC/C=C\CC1OC1C/C=C\C/C=C\CCCC(=O)O (stereo unspecified)
survival [4]: 104 (inactive) | fold change [1, 10]: 1.05 (inactive) | fold change [1, 11]: 1.1 | cell count [1, 12]: 5770 | cell count [1, 13]: 5500 | fold fluorescence [2]: 6.17 [at 1 µM] (inactive)

CCCCCCCCCCCCCCC[C@H](O)[C@H](N)CO
period change [5]: -0.08 h (inactive) | inhibition [6]: 4% (inactive) | fluorescence ratio (interference) [7]: 0.9 (inactive) | fold change [1, 10]: 0.911 (inactive) | fold change [1, 11]: 1.55 | cell count [1, 12]: 1060 | cell count [1, 13]: 1170 | fold fluorescence [2]: 8.12 (inactive) | outcome [8]: inactive | z-score [9]: -0.39 (inactive)

CCCC[C@@H](C=O)NC(=O)[C@H](CC(C)C)NC(=O)[C@H](CC(C)C)NC(C)=O (Ac-Leu-Leu-[Nle]-aldehyde)
fold change [1, 10]: 0.909 (inactive) | fold change [1, 11]: 1.22 | cell count [1, 12]: 1540 | cell count [1, 13]: 1700 | fold fluorescence [2]: 4.19 [at 130.4 µM] (inactive)

CCCCC/C=C\CC(O)/C=C/c1cccc(CC(O)CCCCO)n1 (stereo unspecified)
period change [5]: 0.025 h (inactive) | survival [4]: 97.4 (inactive) | inhibition [6]: -1% (inactive) | fluorescence ratio (interference) [7]: 0.9 (inactive) | fold change [1, 10]: 0.988 (inactive) | fold change [1, 11]: 1.4 | cell count [1, 12]: 5690 | cell count [1, 13]: 5760 | fold fluorescence [2]: 3.69 [at 1 µM] (inactive)

N#C/C(=C\c1cc(Cl)cc(Cl)c1)c1cccnc1
survival [4]: 87.3 (inactive) | fold change [1, 10]: 1.04 (inactive) | fold change [1, 11]: 0.973 | cell count [1, 12]: 1950 | cell count [1, 13]: 1890 | fold fluorescence [2]: 4 [at 181.7 µM] (inactive)

CCCCCCCCCCCCCCCC(=O)N[C@@H](COP(=O)(O)O)C(=O)O
survival [4]: 91.8 (inactive) | fold change [1, 10]: 0.975 (inactive) | fold change [1, 11]: 1.1 | cell count [1, 12]: 5800 | cell count [1, 13]: 5940 | fold fluorescence [2]: 4.28 (inactive)

CCCCC[C@H](O)/C=C/C=C\C=C\C=C\[C@@H](O)[C@@H](O)CCCC(=O)O
survival [4]: 89.1 (inactive) | fold change [1, 10]: 0.912 (inactive) | fold change [1, 11]: 1.26 | cell count [1, 12]: 5670 | cell count [1, 13]: 6220 | fold fluorescence [2]: 4.45 [at 1 µM] (inactive)

COC(=O)[C@@H](N)CSC/C=C(\C)CC/C=C(\C)CCC=C(C)C
survival [4]: 74.2 (inactive) | fold change [1, 10]: 0.927 (inactive) | fold change [1, 11]: 1.37 | cell count [1, 12]: 6060 | cell count [1, 13]: 6540 | fold fluorescence [2]: 4.53 (inactive)

CCCCC/C=C\C/C=C\CCCCCCCC(N)=O
survival [4]: 66.5 (inactive) | fold change [1, 10]: 0.981 (inactive) | fold change [1, 11]: 1.16 | cell count [1, 12]: 6200 | cell count [1, 13]: 6320 | fold fluorescence [2]: 4.31 (inactive)

COc1c(C=O)c(O)cc2c1C(=O)c1ccccc1C2=O
survival [4]: 93.2 (inactive) | fold change [1, 10]: 0.91 (inactive) | fold change [1, 11]: 0.797 | cell count [1, 12]: 2810 | cell count [1, 13]: 3080 | fold fluorescence [2]: 5.22 [at 177.1 µM] (inactive)

CCCCCCCCCC(=O)N[C@H](CN1CCOCC1)[C@H](O)c1ccccc1
survival [4]: 80.8 (inactive) | fold change [1, 10]: 0.988 (inactive) | fold change [1, 11]: 1.18 | cell count [1, 12]: 5550 | cell count [1, 13]: 5620 | fold fluorescence [2]: 3.25 (active)

CCCCC[C@H](O)/C=C/C=C\CCCCCCCC(=O)O
survival [4]: 87.8 (inactive) | fold change [1, 10]: 0.929 (inactive) | fold change [1, 11]: 1.14 | cell count [1, 12]: 5740 | cell count [1, 13]: 6180 | fold fluorescence [2]: 6.42 [at 1 µM] (inactive)

N#CC(C#N)=C(N)/C(C#N)=C/c1ccc2[nH]ccc2c1
survival [4]: 107 (inactive) | fold change [1, 10]: 1.01 (inactive) | fold change [1, 11]: 0.81 | cell count [1, 12]: 5080 | cell count [1, 13]: 5030 | fold fluorescence [2]: 3.69 [at 192.8 µM] (inactive)

CCCCCCCCCCCCCCCC(=O)N[C@H](CN1CCOCC1)[C@H](O)c1ccccc1
survival [4]: 83.7 (inactive) | fold change [1, 10]: 1 (inactive) | fold change [1, 11]: 1.57 | cell count [1, 12]: 5590 | cell count [1, 13]: 5590 | fold fluorescence [2]: 5.42 (inactive)

O=Cc1c2[nH]c3ccccc3c2cc2[nH]c3ccccc3c12
survival [4]: 124 (inactive) | fold change [1, 10]: 0.873 (inactive) | fold change [1, 11]: 1.33 | cell count [1, 12]: 4820 | cell count [1, 13]: 5520 | fold fluorescence [2]: 4.2 (inactive)

CS(=O)(=O)c1ccc(-n2nc(C(F)(F)F)cc2-c2ccc(F)cc2)cc1
fold change [1, 10]: 1.12 (inactive) | fold change [1, 11]: 0.872 | cell count [1, 12]: 9270 | cell count [1, 13]: 8270 | outcome [8]: inactive | z-score [9]: 0.62 (inactive)

COc1ccc(C(=O)/C(Cc2cc(OC)c(OC)c(OC)c2)=C(\C(=O)O)c2ccc3c(c2)OCO3)cc1
fold change [1, 10]: 1.31 (inactive) | fold change [1, 11]: 1.24 | cell count [1, 12]: 3900 | cell count [1, 13]: 2980 | outcome [8]: inactive | z-score [9]: -1.33 (inactive)

From PubChem BioAssay
